Measured values: PubChem BioAssay (Tox21)
Records with an inconclusive call do not appear. Active and inactive are the calls of the source. Unless noted, calls follow the shape of the dose curve; as a rule, active = well fitted curve in the direction sought with a large enough effect in the repeat runs; inconclusive = weak or mixed curves; inactive = no such curve, though single readings can be large; an effect the other way counts as inactive or inconclusive.

How the values were obtained:
[1] = target: Thyrotropin receptor (Homo sapiens) (UniProt P16473); assay: qHTS assay to identify small molecule agonists of the thyroid stimulating hormone receptor (TSHR) signaling pathway (AID 1224843; calls by dose curve; also: nearly all actives have a fitted effect of over 45% in size)
Summary of the method: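 Compounds are titrated over 15 concentrations, in triplicate, onto TSHR-HEK293 cells seeded at 800/well. Plates sit 30 min at room temperature before cAMP-d2 and anti-cAMP cryptate are added; signal is read after a further hour.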

[2] = qHTS assay to identify small molecule agonists of H2AX (AID 1224845; active = well fitted activation curve with a large enough effect in the signal ratio in the repeat runs, not every such curve was filed as active; the % refers to the signal ratio)
Summary of the method: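 Wild-type CHO-K1 cells plated overnight, then exposed 3 hr at 37C to compounds at 15 concentrations (0.76% DMSO). Lysed, then HTRF anti-pH2AX(S139)-cryptate/anti-H2AX-d2 detection after 24 hr at room temperature; emissions 665 and 620 nm.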

[3] = qHTS assay to identify small molecule agonists of H2AX - cell viability counter screen (AID 1224847; calls by dose curve; also: nearly all actives have a fitted effect of over 30% in size; also: potency is read from the fitted curve at half-maximal effect)
Summary of the method: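 For this counter screen, overnight-attached CHO-K1 cells received test compounds (15 concentrations, 0.76% DMSO final); 3 hr later at 37C, CellTiter-Glo reagent was added and luminescence recorded after 30 min at room temperature.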

[4] = qHTS assay to identify small molecule agonists of the estrogen related receptor (ERR) signaling pathway from Tox21 library (AID 1224849; calls by dose curve; also: nearly all actives have a fitted effect of over 15% in size); conditions: ERR reporter cell line, ONE-Glo luciferase, 18 h; at 92.4 µM (top of the series) unless noted
Summary of the method: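 Cells carrying the ERR reporter were plated and allowed to settle for 6 h, exposed to library compounds for 18 h at 37 C, then lysed with ONE-Glo and luminescence measured.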

[5] = qHTS RealTime-Glo MT Cell Viability Assay in HEK293 cells - 32 hour (AID 1224868); also: nearly all actives have a fitted effect of over 50% in size; also: potency is read from the fitted curve at half-maximal effect
Summary of the method: (§1)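 Tox21 10K qHTS, HEK293, 600 cells/well, RealTime-Glo reagent co-dispensed with cells; 5 h preincubation, compound by pintool, 37 C, luminescence at 0–40 h.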

[6] = A CellTox Green Cytotoxicity Assay to monitor cytotoxicity in HEK293 cells - 0 hour (AID 1224869); also: nearly all actives have a fitted effect of over 50% in size
Summary of the method: (§2)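 Cells (HEK293, 600/well) and dye reagent are dispensed together. After 5 h at 37 C, 23 nL compound is pinned in. Plates stay at 37 C for 40 h with fluorescence read at 0h, 8h, 16h, 24h, 32h and 40h.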

[7] = qHTS RealTime-Glo MT Cell Viability Assay in HEK293 cells - 40 hour (AID 1224874); conditions: RealTime-Glo luminescence; max response: active compounds read low; also: nearly all actives have a fitted effect of over 50% in size; also: potency is read from the fitted curve at half-maximal effect
Summary of the method: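 Real-time viability in HEK293: signal arises when living cells convert a prosubstrate for NanoLuc in the medium, so luminescence tracks viable cell number. Compound (23 nL, DMSO) added 5 h post-seeding; kinetic reads at 0–40 h, 37 C.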

[8] = A CellTox Green Cytotoxicity Assay to monitor cytotoxicity in HEK293 cells - 24 hour (AID 1224875); also: nearly all actives have a fitted effect of over 45% in size; also: potency is read from the fitted curve at half-maximal effect
Summary of the method: as §2

[9] = A CellTox Green Cytotoxicity Assay to monitor cytotoxicity in HepG2 cells - 16 hour (AID 1224876); also: nearly all actives have a fitted effect of over 45% in size; also: potency is read from the fitted curve at half-maximal effect
Summary of the method: (§3)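 Cells and non-lytic dye reagent are dispensed together (600 HepG2 cells/well) and incubated 5 h before DMSO compound transfer. Kinetic fluorescence is then recorded in the same wells during 40 h at 37 C.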

[10] = A CellTox Green Cytotoxicity Assay to monitor cytotoxicity in HepG2 cells - 24 hour (AID 1224878); also: nearly all actives have a fitted effect of over 45% in size; also: potency is read from the fitted curve at half-maximal effect
Summary of the method: as §3

[11] = qHTS assay to identify small molecule agonists of the hypoxia (HIF-1) signaling pathway - cell viability counter screen (AID 1224844; calls by dose curve; also: nearly all actives have a fitted effect of over 50% in size; also: potency is read from the fitted curve at half-maximal effect)
Summary of the method: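 Cytotoxicity was measured in parallel with the HRE-driven beta-lactamase readout: after 17 hrs of compound exposure at 37C, HRE-bla ME-180 cells received CellTiter-Glo and luminescence was recorded 30 min later.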

[12] = qHTS assay to identify small molecule agonists of the hypoxia (HIF-1) signaling pathway (AID 1224846; active = well fitted activation curve with a large enough effect in the signal ratio in the repeat runs, not every such curve was filed as active; the % refers to the signal ratio)
Summary of the method: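 Compounds from the Tox21 10K library, dissolved in DMSO, are tested for induction of a hypoxia response element–controlled beta-lactamase reporter in ME-180 cells. Exposure lasts 17 hrs at 37C after a 5 hr settling period, followed by CCF4-AM FRET substrate.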

[13] = qHTS RealTime-Glo MT Cell Viability Assay in HepG2 cells - 24 hour (AID 1224867); also: nearly all actives have a fitted effect of over 50% in size; also: potency is read from the fitted curve at half-maximal effect
Summary of the method: (§4)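 Cells + NanoLuc/prosubstrate dispensed (600 cells/well) → 5 h at 37 C/5% CO2 → compounds in DMSO transferred → 40 h incubation at 37 C, luminescence read at 0, 8, 16, 24, 32, 40 h.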

[14] = qHTS RealTime-Glo MT Cell Viability Assay in HepG2 cells - 40 hour (AID 1224870); also: nearly all actives have a fitted effect of over 50% in size
Summary of the method: (§5)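 HepG2 cells mixed with RealTime-Glo MT reagents (NanoLuc plus cell-permeant prosubstrate) were seeded at 600 cells/well, incubated 5 h at 37 C/5% CO2, then pinned with compounds in DMSO; nonlytic luminescence tracked viability during 40 h treatment.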

[15] = qHTS RealTime-Glo MT Cell Viability Assay in HEK293 cells - 16 hour (AID 1224872); also: nearly all actives have a fitted effect of over 50% in size; also: potency is read from the fitted curve at half-maximal effect
Summary of the method: as §1

[16] = qHTS RealTime-Glo MT Cell Viability Assay in HepG2 cells - 8 hour (AID 1224873); also: nearly all actives have a fitted effect of over 55% in size
Summary of the method: as §5

[17] = qHTS RealTime-Glo MT Cell Viability Assay in HepG2 cells - 32 hour (AID 1224877); also: nearly all actives have a fitted effect of over 55% in size; also: potency is read from the fitted curve at half-maximal effect
Summary of the method: as §4

[18] = A CellTox Green Cytotoxicity Assay to monitor cytotoxicity in HepG2 cells - 40 hour (AID 1224879); also: nearly all actives have a fitted effect of over 40% in size; also: potency is read from the fitted curve at half-maximal effect
Summary of the method: as §3

[19] = A CellTox Green Cytotoxicity Assay to monitor cytotoxicity in HEK293 cells - 40 hour (AID 1224871); also: nearly all actives have a fitted effect of over 45% in size; also: potency is read from the fitted curve at half-maximal effect
Summary of the method: as §2

[20] = qHTS assay to identify small molecule antagonists of the estrogen related receptor (ERR) signaling pathway from Tox21 library (AID 1224848); also: nearly all actives have a fitted effect of over 50% in size
Summary of the method: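 First, 2,000 ERR cells per well were plated and held 6 h at 37 C/5% CO2. Next, compounds in DMSO were pinned in and left 18 h at 37 C. Finally, ONE-Glo was added and luminescence read after 30 min at room temperature.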
% is scaled to controls: 0 for no effect and ±100 for the full control effect.

Chain of Thyrotropin receptor (Homo sapiens) (P16473 whole entry, looked up): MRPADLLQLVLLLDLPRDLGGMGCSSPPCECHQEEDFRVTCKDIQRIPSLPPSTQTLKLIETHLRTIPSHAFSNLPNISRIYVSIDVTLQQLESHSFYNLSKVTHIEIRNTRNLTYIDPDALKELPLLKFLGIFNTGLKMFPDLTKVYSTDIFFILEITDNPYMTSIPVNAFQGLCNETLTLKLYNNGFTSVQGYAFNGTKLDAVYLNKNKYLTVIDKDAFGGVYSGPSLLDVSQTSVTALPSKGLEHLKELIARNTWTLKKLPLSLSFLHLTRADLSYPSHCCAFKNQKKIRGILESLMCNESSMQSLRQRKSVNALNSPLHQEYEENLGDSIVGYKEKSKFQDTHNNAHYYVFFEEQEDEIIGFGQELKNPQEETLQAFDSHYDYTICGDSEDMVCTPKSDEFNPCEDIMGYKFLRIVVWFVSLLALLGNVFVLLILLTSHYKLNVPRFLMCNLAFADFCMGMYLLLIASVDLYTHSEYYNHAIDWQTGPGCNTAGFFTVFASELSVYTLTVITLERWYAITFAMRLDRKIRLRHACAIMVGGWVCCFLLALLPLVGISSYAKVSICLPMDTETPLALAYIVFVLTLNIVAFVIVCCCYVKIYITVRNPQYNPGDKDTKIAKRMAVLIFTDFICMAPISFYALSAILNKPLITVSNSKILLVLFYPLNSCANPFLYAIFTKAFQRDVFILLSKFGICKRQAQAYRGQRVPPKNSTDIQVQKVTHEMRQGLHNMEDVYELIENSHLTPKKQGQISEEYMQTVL

COc1ccccc1NC(=O)c1cc2ccccc2cc1O
active: Potency [3] 89.8 µM | Potency [5] 34.7 µM | Potency [7] 34.7 µM
inactive: Potency [1] | Potency [2] | activity change, positive = activation [4] -49.7% | Potency [6] | Potency [8] | Potency [9] | Potency [10]

Oc1cccc(Nc2ccccc2)c1
active: Potency [5] 14.4 µM | Potency [15] 22.8 µM | Potency [7] 12.8 µM
inactive: Potency [1] | Potency [11] | outcome [12] | Potency [13] | Potency [6] | Potency [14] | Potency [16] | Potency [8] | Potency [9] | Potency [17] | Potency [10] | Potency [18]

COc1cc(C(=O)NC2CCN(C)CC2)ccc1Nc1ncc2c(n1)N(C1CCCC1)CC(F)(F)C(=O)N2C
inactive: Potency [1] | outcome [12] | activity change, positive = activation [4] -53.6%
active: Potency [11] 20 µM | Potency [13] 40 µM | Potency [5] 0.0142 µM | Potency [19] 35.7 µM | Potency [15] 2 µM | Potency [7] 0.0179 µM | Potency [8] 20 µM | Potency [9] 44.9 µM | Potency [17] 40 µM | Potency [10] 40 µM | Potency [18] 22.5 µM

c1ccc2sc(SN(C3CCCCC3)C3CCCCC3)nc2c1
inactive: Potency [1] | Potency [2] | outcome [12] | Potency [3] | Potency [13] | Potency [5] | Potency [6] | Potency [14] | Potency [15] | Potency [16] | max response [7] 3.85% | Potency [8] | Potency [9] | Potency [17] | Potency [10] | Potency [18]

O=[N+]([O-])c1ccc(O/N=C/c2cc(Br)c(O)c(Br)c2)c([N+](=O)[O-])c1
inactive: Potency [1] | Potency [11] | outcome [12] | Potency [13] | Potency [6] | Potency [14] | Potency [19] | Potency [16] | Potency [8] | Potency [9] | Potency [10] | Potency [18]
active: Potency [5] 43.4 µM | Potency [15] 43.4 µM | Potency [7] 43.4 µM

O=C1c2ccccc2C(=O)C1c1ccc(Br)cc1
active: activity change, positive = activation [4] 99.8% [at 42.5 µM]
inactive: Potency [1] | Potency [11] | outcome [12] | Potency [3] | Potency [20] | Potency [13] | Potency [5] | Potency [6] | Potency [14] | Potency [15] | Potency [16] | max response [7] -7.99% | Potency [8] | Potency [9] | Potency [17] | Potency [10] | Potency [18]

CN1C[C@H](C(=O)N[C@]2(C)O[C@@]3(O)[C@@H]4CCCN4C(=O)[C@H](Cc4ccccc4)N3C2=O)C[C@@H]2c3cccc4[nH]cc(c34)C[C@H]21
inactive: Potency [1] | activity change, positive = activation [4] -52.3% [at 42.5 µM] | Potency [6]
active: Potency [11] 12 µM | Potency [5] 21.3 µM | Potency [15] 23.9 µM | Potency [7] 12 µM

O=C(CCCN1CC=C(n2c(=O)[nH]c3ccccc32)CC1)c1ccc(F)cc1
active: Potency [15] 9.52 µM | Potency [7] 9.52 µM
inactive: Potency [1] | Potency [11] | Potency [2] | Potency [13] | Potency [6] | Potency [14] | Potency [19] | Potency [16] | Potency [8] | Potency [9] | Potency [18]

CC[C@]1(O)C[C@H]2CN(CCc3c([nH]c4ccccc34)[C@@](C(=O)OC)(c3cc4c(cc3OC)N(C=O)[C@H]3[C@@](O)(C(=O)OC)[C@H](OC(C)=O)[C@]5(CC)C=CCN6CC[C@]43[C@@H]65)C2)C1
inactive: Potency [1] | Potency [2] | Potency [3] | Potency [13] | Potency [6] | Potency [14] | Potency [19] | Potency [15] | Potency [16] | Potency [8] | Potency [9] | Potency [17] | Potency [10]
active: Potency [5] 0.0013 µM | Potency [7] 0.0012 µM

Oc1c(I)cc(I)c2cccnc12
inactive: Potency [1] | Potency [11] | Potency [3] | activity change, positive = activation [4] -8.8% [at 42.5 µM] | Potency [13] | Potency [6] | Potency [14] | Potency [19] | Potency [15] | Potency [16] | Potency [8] | Potency [9] | Potency [17] | Potency [10] | Potency [18]

O=c1c(O)c(-c2ccc(O)cc2)oc2cc(O)cc(O)c12
inactive: Potency [1] | Potency [11] | Potency [20] | activity change, positive = activation [4] 4.05% [at 42.5 µM] | Potency [13] | Potency [5] | Potency [6] | Potency [14] | Potency [19] | Potency [16] | Potency [8] | Potency [9] | Potency [17] | Potency [10] | Potency [18]

CS(=O)(=O)c1ccc(-c2cn3ccccc3n2)cc1
inactive: Potency [1] | outcome [12] | Potency [20] | Potency [6] | Potency [14] | Potency [19] | Potency [15] | Potency [8] | Potency [9] | Potency [17]
active: Potency [11] 23.9 µM | Potency [3] 31 µM

COc1ccc(OC(=O)N(CC(=O)O)Cc2ccc(OCCc3nc(-c4ccccc4)oc3C)cc2)cc1
inactive: Potency [1] | Potency [2] | outcome [12] | activity change, positive = activation [4] -6.74% [at 42.5 µM] | Potency [13] | Potency [5] | Potency [6] | Potency [14] | Potency [19] | Potency [16] | max response [7] -9.99% | Potency [8] | Potency [9] | Potency [17] | Potency [10] | Potency [18]
active: Potency [3] 27.7 µM
